Test results reported in the supplement of paper PMC11001985.
A number with no mark means an inactive call.

Compound: C#CCNC(=O)CCSSCCC(=O)NCCc1ccc(C=O)c(C=O)c1
Test: lysine labeling ratio R10:1 (500 µM / 50 µM probe), SILAC-ABPP in living cells; higher = lower intrinsic lysine reactivity toward the probe, active = 2 or less
Details: HeLa; probe concentrations 500 vs 50 µM
Protocol: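 Living HeLa cells (SILAC light/heavy) in PBS at room temperature were labeled with 50 µM versus 500 µM of the lysine-reactive, reductant-cleavable probe OPA-S-S-alkyne (SILAC labeling time not stated). Probe-modified peptides were CuAAC-biotinylated, captured on neutravidin and eluted with DTT/IAA, then quantified by LC-MS/MS. R = median peptide ratio per lysine (500/50 µM), combined over 3 forward and 3 reverse SILAC replicates. Ratios are capped at 20; R < 2 = hyper-reactive.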

Chain of UniProt P35579 (P35579 whole entry): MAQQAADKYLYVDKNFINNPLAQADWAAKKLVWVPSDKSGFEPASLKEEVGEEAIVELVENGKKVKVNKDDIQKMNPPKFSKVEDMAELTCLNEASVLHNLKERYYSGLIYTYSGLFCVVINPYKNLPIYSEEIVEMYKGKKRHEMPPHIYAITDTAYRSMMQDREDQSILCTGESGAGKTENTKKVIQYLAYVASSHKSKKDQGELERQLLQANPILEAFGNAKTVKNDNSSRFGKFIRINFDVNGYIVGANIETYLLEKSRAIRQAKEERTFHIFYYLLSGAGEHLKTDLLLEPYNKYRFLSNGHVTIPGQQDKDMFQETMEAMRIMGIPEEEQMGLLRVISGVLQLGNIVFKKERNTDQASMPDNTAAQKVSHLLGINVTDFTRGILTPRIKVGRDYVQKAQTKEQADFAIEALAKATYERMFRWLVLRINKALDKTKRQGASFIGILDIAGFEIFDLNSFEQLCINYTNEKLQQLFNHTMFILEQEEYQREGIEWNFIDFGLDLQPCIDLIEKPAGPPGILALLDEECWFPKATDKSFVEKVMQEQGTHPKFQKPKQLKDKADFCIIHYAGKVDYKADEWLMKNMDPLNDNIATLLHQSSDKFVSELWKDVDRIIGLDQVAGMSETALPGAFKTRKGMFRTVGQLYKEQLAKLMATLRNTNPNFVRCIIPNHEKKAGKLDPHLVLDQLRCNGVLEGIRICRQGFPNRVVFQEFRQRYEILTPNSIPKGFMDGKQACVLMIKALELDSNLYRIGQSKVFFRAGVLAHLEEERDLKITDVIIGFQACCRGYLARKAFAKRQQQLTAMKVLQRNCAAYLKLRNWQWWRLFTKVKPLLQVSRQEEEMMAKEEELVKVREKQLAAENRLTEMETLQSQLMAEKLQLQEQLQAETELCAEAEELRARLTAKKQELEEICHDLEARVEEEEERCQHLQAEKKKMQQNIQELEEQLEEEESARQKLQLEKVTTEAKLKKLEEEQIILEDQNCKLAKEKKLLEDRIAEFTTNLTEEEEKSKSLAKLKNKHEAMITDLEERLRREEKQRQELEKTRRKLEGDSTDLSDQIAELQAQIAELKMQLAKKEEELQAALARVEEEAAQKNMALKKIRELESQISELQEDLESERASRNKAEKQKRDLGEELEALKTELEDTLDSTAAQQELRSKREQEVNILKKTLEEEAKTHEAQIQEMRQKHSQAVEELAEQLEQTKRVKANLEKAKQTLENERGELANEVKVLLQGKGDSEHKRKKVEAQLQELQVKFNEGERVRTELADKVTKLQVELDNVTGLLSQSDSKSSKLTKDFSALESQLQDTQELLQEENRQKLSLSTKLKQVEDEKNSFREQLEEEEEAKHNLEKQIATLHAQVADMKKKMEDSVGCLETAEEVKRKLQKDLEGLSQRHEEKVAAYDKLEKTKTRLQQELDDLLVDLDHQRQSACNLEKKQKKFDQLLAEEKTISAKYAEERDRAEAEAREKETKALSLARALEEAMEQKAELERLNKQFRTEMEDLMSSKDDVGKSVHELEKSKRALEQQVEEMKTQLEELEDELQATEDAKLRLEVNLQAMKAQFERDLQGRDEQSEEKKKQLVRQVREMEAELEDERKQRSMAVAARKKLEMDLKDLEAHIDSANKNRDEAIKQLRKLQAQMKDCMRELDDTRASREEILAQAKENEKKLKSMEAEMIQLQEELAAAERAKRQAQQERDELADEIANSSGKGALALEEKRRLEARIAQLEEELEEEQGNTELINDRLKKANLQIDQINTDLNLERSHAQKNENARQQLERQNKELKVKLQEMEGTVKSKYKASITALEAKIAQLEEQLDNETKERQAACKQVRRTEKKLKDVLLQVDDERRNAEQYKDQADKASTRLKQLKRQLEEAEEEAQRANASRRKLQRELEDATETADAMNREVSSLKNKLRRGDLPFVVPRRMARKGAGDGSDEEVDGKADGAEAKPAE
Chain of UniProt P10809 (P10809 whole entry): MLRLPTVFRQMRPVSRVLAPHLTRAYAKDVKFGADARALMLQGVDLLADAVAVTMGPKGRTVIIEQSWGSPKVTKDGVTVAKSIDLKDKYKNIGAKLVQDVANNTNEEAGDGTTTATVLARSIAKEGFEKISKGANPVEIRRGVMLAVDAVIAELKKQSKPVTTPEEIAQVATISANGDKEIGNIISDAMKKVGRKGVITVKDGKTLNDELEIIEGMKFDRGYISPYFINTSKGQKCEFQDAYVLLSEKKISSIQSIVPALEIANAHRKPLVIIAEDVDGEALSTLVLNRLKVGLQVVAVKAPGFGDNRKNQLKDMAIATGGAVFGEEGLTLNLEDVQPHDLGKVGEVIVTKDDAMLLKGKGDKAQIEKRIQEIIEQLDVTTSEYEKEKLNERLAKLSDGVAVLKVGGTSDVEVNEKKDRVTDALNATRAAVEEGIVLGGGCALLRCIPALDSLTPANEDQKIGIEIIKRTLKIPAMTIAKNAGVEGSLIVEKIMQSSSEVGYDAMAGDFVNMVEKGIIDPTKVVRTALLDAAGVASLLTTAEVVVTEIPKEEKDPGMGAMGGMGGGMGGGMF
Chain of UniProt P26639 (P26639 whole entry): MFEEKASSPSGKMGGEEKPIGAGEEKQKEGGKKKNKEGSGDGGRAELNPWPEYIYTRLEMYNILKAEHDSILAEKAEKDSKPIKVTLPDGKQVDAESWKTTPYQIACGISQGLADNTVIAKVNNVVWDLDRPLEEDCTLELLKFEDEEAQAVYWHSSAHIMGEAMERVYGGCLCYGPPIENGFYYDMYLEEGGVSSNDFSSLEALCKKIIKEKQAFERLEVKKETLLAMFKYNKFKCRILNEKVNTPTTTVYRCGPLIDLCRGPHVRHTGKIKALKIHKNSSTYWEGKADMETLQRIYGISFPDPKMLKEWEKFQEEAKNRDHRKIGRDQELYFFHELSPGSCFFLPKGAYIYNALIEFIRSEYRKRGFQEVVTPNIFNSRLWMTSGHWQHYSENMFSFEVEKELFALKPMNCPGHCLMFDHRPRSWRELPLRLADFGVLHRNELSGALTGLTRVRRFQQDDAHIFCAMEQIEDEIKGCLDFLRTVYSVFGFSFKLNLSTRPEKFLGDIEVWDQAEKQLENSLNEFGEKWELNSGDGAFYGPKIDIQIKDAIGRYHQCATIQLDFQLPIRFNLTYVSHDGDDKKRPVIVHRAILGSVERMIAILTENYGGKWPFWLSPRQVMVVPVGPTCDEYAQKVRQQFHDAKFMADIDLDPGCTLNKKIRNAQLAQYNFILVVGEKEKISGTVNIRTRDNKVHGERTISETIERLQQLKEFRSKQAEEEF
Chain of UniProt Q03167 (Q03167 whole entry): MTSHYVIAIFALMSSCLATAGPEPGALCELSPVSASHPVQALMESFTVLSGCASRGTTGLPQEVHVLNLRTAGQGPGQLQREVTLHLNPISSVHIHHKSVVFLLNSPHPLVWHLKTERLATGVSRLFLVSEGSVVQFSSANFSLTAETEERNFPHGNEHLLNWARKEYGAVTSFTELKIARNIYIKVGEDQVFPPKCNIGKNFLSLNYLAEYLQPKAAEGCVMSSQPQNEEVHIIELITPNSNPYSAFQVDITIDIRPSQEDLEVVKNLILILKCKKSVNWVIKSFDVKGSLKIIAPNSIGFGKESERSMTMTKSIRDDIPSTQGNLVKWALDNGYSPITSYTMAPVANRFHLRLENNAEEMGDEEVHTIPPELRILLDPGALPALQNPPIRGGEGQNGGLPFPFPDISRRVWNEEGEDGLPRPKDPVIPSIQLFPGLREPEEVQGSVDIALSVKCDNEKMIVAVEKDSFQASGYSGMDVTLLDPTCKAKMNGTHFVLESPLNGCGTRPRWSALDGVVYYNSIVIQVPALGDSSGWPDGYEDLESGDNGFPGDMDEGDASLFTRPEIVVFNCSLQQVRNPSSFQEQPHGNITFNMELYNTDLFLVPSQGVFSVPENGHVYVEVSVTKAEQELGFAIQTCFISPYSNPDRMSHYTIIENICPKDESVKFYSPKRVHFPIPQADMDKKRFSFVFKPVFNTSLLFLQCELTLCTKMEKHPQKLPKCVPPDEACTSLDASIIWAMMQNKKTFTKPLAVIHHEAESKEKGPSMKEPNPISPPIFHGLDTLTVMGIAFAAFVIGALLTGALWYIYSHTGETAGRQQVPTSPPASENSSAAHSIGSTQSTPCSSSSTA
Chain of UniProt O14786 (O14786 whole entry): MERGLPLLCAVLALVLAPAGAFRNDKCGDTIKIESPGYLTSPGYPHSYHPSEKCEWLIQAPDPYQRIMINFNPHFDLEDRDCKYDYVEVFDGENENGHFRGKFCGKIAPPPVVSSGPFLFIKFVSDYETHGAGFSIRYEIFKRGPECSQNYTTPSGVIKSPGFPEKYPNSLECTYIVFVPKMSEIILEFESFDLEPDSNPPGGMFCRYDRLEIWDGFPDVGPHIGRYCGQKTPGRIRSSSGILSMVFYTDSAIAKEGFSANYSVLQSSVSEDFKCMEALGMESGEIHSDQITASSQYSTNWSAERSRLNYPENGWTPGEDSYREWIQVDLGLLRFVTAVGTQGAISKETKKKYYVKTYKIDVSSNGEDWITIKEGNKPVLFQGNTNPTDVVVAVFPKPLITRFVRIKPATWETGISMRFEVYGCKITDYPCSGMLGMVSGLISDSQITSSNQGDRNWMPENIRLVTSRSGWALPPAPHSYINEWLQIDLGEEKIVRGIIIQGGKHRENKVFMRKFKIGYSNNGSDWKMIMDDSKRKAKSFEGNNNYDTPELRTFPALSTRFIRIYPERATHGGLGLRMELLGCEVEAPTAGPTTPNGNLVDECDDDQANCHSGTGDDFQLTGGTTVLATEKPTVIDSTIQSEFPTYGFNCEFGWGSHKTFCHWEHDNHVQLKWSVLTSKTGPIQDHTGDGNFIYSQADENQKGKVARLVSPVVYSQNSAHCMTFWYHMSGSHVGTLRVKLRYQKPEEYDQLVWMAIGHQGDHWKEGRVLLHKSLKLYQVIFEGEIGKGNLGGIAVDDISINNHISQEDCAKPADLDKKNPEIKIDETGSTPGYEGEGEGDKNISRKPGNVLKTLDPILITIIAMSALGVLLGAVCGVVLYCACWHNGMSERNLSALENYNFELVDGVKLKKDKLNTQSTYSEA

Row | Target | lysine labeling ratio R10:1
1 | CCT4 (lysine site: K21) (UniProt P50991) | 3.58
2 | HSPD1 (lysine site: K31) (UniProt P10809) | 4.2
3 | TLN1 (lysine site: K149) (UniProt Q9Y490) | 1.5 (active)
4 | UniProt Q15149 (lysine site: K4480) | 1.74 (active)
5 | TKT (lysine site: K59) (UniProt P29401) | 4.48
6 | DSG2 (lysine site: K561) (UniProt Q14126) | 6.57
7 | RPL5 (lysine site: K283) (UniProt P46777) | 1.68 (active)
8 | ITGAV (lysine site: K718) (UniProt P06756) | 2.95
9 | UniProt P62195 (lysine site: K55) | 2.19
10 | MCAM (lysine site: K119) (UniProt P43121) | 11.1
11 | NRP1 (lysine site: K231) (UniProt O14786) | 5.85
12 | HSP90B1 (lysine site: K683) (UniProt P14625) | 4.36
13 | RPL4 (lysine site: K239) (UniProt P36578) | 2.48
14 | UniProt Q9H336 (lysine site: K242) | 2.36
15 | LAMA5 (lysine site: K255) (UniProt O15230) | 2.33
16 | PLAUR (lysine site: K29) (UniProt Q03405) | 3.61
17 | P4HB (lysine site: K71) (UniProt P07237) | 7.22
18 | HSPA9 (lysine site: K300) (UniProt P38646) | 2.25
19 | MYH9 (lysine site: K1492) (UniProt P35579) | 2.92
20 | VAPA (lysine site: K211) (UniProt Q9P0L0) | 4.3

Row | Target | lysine labeling ratio R10:1
21 | NOTCH2 (lysine site: K1058) (UniProt Q04721) | 1.5 (active)
22 | F11R (lysine site: K178) (UniProt Q9Y624) | 5.39
23 | MARS (lysine site: K726) (UniProt P56192) | 0.748 (active)
24 | UniProt P26639 (lysine site: K319) | 2.46
25 | RPL22 (lysine site: K52) (UniProt P35268) | 7.72
26 | LMO7 (lysine site: K1264) (UniProt Q8WWI1) | 4.64
27 | CELSR2 (lysine site: K2300) (UniProt Q9HCU4) | 1.18 (active)
28 | EEF2 (lysine site: K439) (UniProt P13639) | 1.76 (active)
29 | SERPINH1 (lysine site: K217) (UniProt P50454) | 1.17 (active)
30 | RARS (lysine site: K60) (UniProt P54136) | 3.02
31 | UniProt Q8WXI7 (lysine site: K12467) | 5.1
32 | HSPD1 (lysine site: K96) (UniProt P10809) | 3.85
33 | MYH9 (lysine site: K1392) (UniProt P35579) | 1.15 (active)
34 | UniProt P16144 (lysine site: K151) | 1.53 (active)
35 | UniProt P61513 (lysine site: K13) | 1.64 (active)
36 | UniProt P08727 (lysine site: K216) | 7.74
37 | JTB (lysine site: K94) (UniProt O76095) | 5.2
38 | TGFBR3 (lysine site: K672) (UniProt Q03167) | 0.83 (active)
39 | CACNA2D1 (lysine site: K88) (UniProt P54289) | 1.78 (active)
40 | VASN (lysine site: K154) (UniProt Q6EMK4) | 1.64 (active)
